About 1,300 (0.68%) of roughly 190,000 compounds were called active. Rule as the data show it: active = inhibition above about 50%; inactive = the rest. What follows is part of a selection rich in actives, with near analogues and random picks from the rest.
Target: Mannose-6-phosphate isomerase (Homo sapiens) (UniProt P34949)
Assay: MPI inhibition at elevated mannose 6-phosphate – biochemical, fluorescence intensity, high mannose 6-phosphate, primary screen (AID 1220)
Conditions: recombinant PMI enzyme, coupled fluorescence intensity; at 20 µM; hits give high values

Chain of Mannose-6-phosphate isomerase (Homo sapiens) (P34949 whole entry, looked up): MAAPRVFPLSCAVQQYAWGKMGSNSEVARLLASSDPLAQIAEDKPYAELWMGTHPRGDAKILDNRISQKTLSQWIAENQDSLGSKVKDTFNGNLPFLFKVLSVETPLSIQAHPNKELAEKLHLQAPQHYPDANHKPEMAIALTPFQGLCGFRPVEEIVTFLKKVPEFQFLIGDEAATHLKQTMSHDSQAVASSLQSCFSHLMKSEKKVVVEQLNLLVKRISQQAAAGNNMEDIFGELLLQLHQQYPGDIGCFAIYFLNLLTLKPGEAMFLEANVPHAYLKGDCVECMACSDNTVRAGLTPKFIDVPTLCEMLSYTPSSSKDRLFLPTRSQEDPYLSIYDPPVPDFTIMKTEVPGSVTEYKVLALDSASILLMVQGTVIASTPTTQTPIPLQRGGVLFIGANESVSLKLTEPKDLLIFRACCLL

inhibition, inactive:
COc1cc(NC2=CC(=O)CC(C)(C)C2)cc(OC)c1OC 9.2%
COc1ccc(N2CCC(CNC(=S)Nc3cccc(OC)c3)C2)cc1 (stereo unspecified) 45.4%
COc1ccccc1N1CCN(Cc2ccc(OC)c(OC)c2OC)CC1 -2.8%
CC1CCC(C(C)C)C(OP(=O)(c2ccc(N(C)C)cc2)C(O)c2cccnc2)C1 (stereo unspecified) -4.5%
O=[N+]([O-])c1cccc(-c2nc(N3CCOCC3)c3ccccc3n2)c1 -8.1%
COc1ccc(CNC(=O)C(c2ccncc2)N(C(=O)Cc2cccs2)c2ccccc2)cc1 (stereo unspecified) 1.9%
CCOC(=O)N1CCC(NC(=O)c2ccc3c(c2)N(Cc2ccc(C)cc2)CCS3)CC1 24.9%
CCN(CC)S(=O)(=O)c1cccc(C(=O)N/N=C/c2cc(OC)c(O)c(OC)c2)c1 15.5%
O=C(O)C1=C[C@@H](c2ccc(C(F)(F)F)cc2)C[C@@H](OCc2ccc(CO)cc2)O1 -0.6%
CC1=NC(C)(C)Cc2ccccc21 11%
O=C(CN1CCN(C(=O)N2CCCCC2)CC1)Nc1ccc(F)cc1 6.5%
COc1ccc(S(=O)(=O)CCC(=O)N2c3ccccc3CC2C)cc1 (stereo unspecified) 2%
CCCC(=O)NC(c1ccccc1OC)c1ccc2cccnc2c1O (stereo unspecified) 39.5%
CCC(=O)c1ccc(N2CCN(C(=O)c3ccc(Br)cc3)CC2)c(F)c1 9.1%
CC(C(=O)Nc1ccncc1)(c1ccccc1)c1ccccc1 10.8%
CCN(C(=O)COC(=O)c1ccc2[nH]c3c(c2c1)CCCC3)C1CCS(=O)(=O)C1 (stereo unspecified) -6%
COc1ccc(/C=N/NS(=O)(=O)c2ccc(C)cc2)cc1OC(=O)c1ccc(C)cc1 -3.5%
Cc1cccc(C)c1NC(=O)C(=O)c1cn(C)c2ccccc12 -8.1%
CCOC(=O)/C(C#N)=C/c1ccc(SC)cc1 -6.5%
CCCCC(=O)Nc1cc(OC)c(NC(=O)C2CCCCC2)cc1OC 2.5%
COc1ccc2c(c1)C(=O)/C(=C/C=C/c1ccccc1)CC2 33.4%
COc1cc(C(=O)Oc2c(CN3CCOCC3)cc(Cl)c3cccnc23)cc(OC)c1OC 35.9%
CC1CCCN(Cc2nc3c(c(=O)n(C)c(=O)n3C)n2CCc2ccccc2)C1 (stereo unspecified) 5.2%
Nc1nnc(N2CCc3ccccc32)s1 6.2%
O=C(CC1(O)C(=O)N(Cc2cccc3ccccc23)c2ccccc21)c1cccnc1 (stereo unspecified) 2.3%
COc1ccc(C(=O)CCNc2ccc(C)c(Cl)c2)cc1 0.5%
CCN(CC)c1nc(N)c2c(N)nc3c(c2c1C#N)CC(c1ccccc1)O3 (stereo unspecified) 31.2%
CCn1c(SCC(=O)Nc2cc(OC)c(OC)c(OC)c2)nnc1-c1cccs1 0.1%
CCC(=O)Nc1ccc(S(=O)(=O)NCc2ccco2)cc1 -9.3%
FC(F)(F)c1cnc(Oc2cccc3ccccc23)c(Cl)c1 10.7%
CSc1nc2ccccc2n1CC(=O)N1CCCCC1 8.7%
COc1cccc(CNCc2cccnc2)c1OCc1ccccc1 -2%
COc1cc(OC)c(NC(=O)CC(C)=O)cc1Cl 26.6%
Nc1cccnc1-n1nc(C(F)(F)F)cc1C(F)(F)F -0.6%
Cc1cccn2c(=O)c(C=Nc3ccccc3)c(NCc3ccco3)nc12 -12.9%
C/C(CC(=O)Nc1ccccn1)=N\NC(=O)C(=O)Nc1ccccc1C 13%
OC(c1ccccc1)c1nc2ccccc2s1 (stereo unspecified) 6%
COc1ccc(OC)c(S(=O)(=O)Nc2ccccc2C)c1 10.8%
CCCN1CCC(NC(=S)Nc2ccc(OC)c(OC)c2)CC1 -3%
CCn1c(CN2CCN(C(=O)c3ccco3)CC2)nc2c1c(=O)n(C)c(=O)n2C -1%
CN1C(=O)CC(Nc2cccc3cccc(N)c23)C1=O (stereo unspecified) 49.7%
CCCOc1ccc(S(=O)(=O)n2cc(Br)c(=O)[nH]c2=O)cc1 -4.8%
O=C1CC(c2ccccc2)n2nc(NC(=O)c3cccnc3)nc2N1 (stereo unspecified) -4.6%
O=c1c2cc(Br)ccc2nc(-c2ccc([N+](=O)[O-])cc2)n1O -16.5%
CCN1C(=O)/C(=C\c2ccc3c(c2)OCO3)C(C(=O)OC)=C1C -6.5%
CC(Oc1ccc(Br)cc1)C(=O)NCc1ccccn1 (stereo unspecified) -0.8%
COCCNC(=O)C1CCCN(c2nn3c(=O)cc(C)nc3s2)C1 (stereo unspecified) 7.2%
Nc1ccccc1N=c1ssnc1Cl 38.1%
CCOC(=O)N1CCN(C(=S)Nc2cccc(C)c2C)CC1 8.4%
CC(C)c1cc(NC(=O)c2ccccc2)cc(C(C)C)c1O 8.4%
COc1ccc(S(=O)(=O)N(CC(=O)N2CCN(c3ccccc3OC)CC2)c2ccccc2)cc1 13.1%
Cc1ccc2nc(SC(C(=O)c3ccccc3)c3ccccc3)nc(C)c2c1 (stereo unspecified) 1.4%
c1ccc(-n2cnc3ccccc32)cc1 -1.2%
C#CCOCCOCCOCCNc1nc(N2CCN(C(=O)[C@H](C)n3cc(CCCN=C(N)N)nn3)CC2)nc(N2CCN(C(=O)[C@H](Cc3ccc(O)cc3)n3cc(CCO)nn3)CC2)n1 -38%
CCOC(=O)c1c(C)oc2ccc(O)c(CN3CCCCC3)c12 6.2%
O=C(O)c1ccc2c(c1)CCC2 0.1%
Cc1[nH]c2ccccc2c1/C=N/n1cnnc1 -4.2%
CC1CCCCC1N1CCN(C(=O)c2cccc(F)c2)CC1 (stereo unspecified) -10.5%
CCN(CC)c1ccc(/C=N/N2CCOCC2)cc1 14.3%
CN(C)c1nc(-c2ccccc2)ncc1S(=O)(=O)c1ccccc1 14.6%
Cc1ccc(N(C(=O)Cn2nnc(-c3ccccc3)n2)C(C(=O)NC2CCCCC2)c2ccccn2)cc1C (stereo unspecified) 6.5%
CCN(C(=O)CSc1nnc(-c2c[nH]c3ccccc23)o1)C1CCS(=O)(=O)C1 (stereo unspecified) 4.2%
Cc1ccc(/C=C2\SC(=S)N(C3CCS(=O)(=O)C3)C2=O)o1 (stereo unspecified) 41.2%
CCOC(=O)CCCNC(=O)COC(=O)c1cccc(C)c1O -3.7%
Cc1c(Nc2cc(N3CCCC(C)C3)c3nonc3c2[N+](=O)[O-])c(=O)n(-c2ccccc2)n1C (stereo unspecified) 44.3%
Cc1ccc2cc(CN(Cc3cccs3)Cc3nnnn3CC3CCCO3)c(=O)[nH]c2c1C (stereo unspecified) 0.6%
CCC(=O)Nc1cc(Cl)ccc1C(=O)O -13.8%
O=C(NCCCn1ccnc1)C(Cc1ccc([N+](=O)[O-])cc1)N1C(=O)c2ccccc2C1=O (stereo unspecified) -5.8%
O=C(c1sc2ccccc2c1Cl)N(Cc1ccccc1Cl)C1CCS(=O)(=O)C1 (stereo unspecified) 1.4%
CCOC(=O)c1c(NC(=O)CSc2nnc(CNC(=O)c3ccco3)n2C)sc2c1CCC2 4.5%
Cc1n[nH]c(=S)n1/N=C/c1ccc(-c2ccccc2[N+](=O)[O-])o1 21.2%
COCCCn1[nH]c2c3c(ccc2c1=O)C(=O)c1ccccc1C3=O 14.1%
COc1cccc(C(=O)NC(=S)Nc2ccc3oc(=O)ccc3c2)c1 4.1%
COC(=O)c1cccc([N+](=O)[O-])c1CN1CCCC(C(N)=O)C1 (stereo unspecified) -6.5%
O=C(c1cccnc1)N1C2C=CC(C2)C1(C(F)(F)F)C(F)(F)F (stereo unspecified) -7.8%
COC(=O)c1ccc(NC(=S)Nc2ccc(O)cc2)cc1 -3.3%
COc1ccc(N(CC(=O)NCc2ccccc2OC)S(=O)(=O)c2ccccc2[N+](=O)[O-])c(OC)c1 -1.5%
Cc1c(Cc2ccc3c(c2)OCO3)sc(NC(=O)c2ccccc2)c1C(N)=O 2.7%
O=C(Nc1ccc(NC(=O)c2cccs2)cc1)c1cccnc1 -2.7%
O=C(NC1CCCCC1)c1cc(Cl)nc2ccccc12 1.4%
O=C(c1noc2c1CCCC2)N1CCN(c2ccccc2)CC1 3.6%
Cc1ccc2c(c1)nnn2C1CCN(S(=O)(=O)c2ccc(C(=O)N3CC(C)CC(C)C3)cc2)CC1 (stereo unspecified) 10.4%
COc1cc(C2C3=C(CCCC3=O)Nc3ccc4ncccc4c32)ccc1O (stereo unspecified) 27.4%

inhibition, active:
Oc1cccc(C(Nc2nccs2)c2ccc3cccnc3c2O)c1 (stereo unspecified) 57.6%
O=[N+]([O-])c1ccccc1S(=O)(=O)N1CCN(Cc2cc3c(cc2O)OCO3)CC1 59.2%
CC(C)c1ccc(/C=N/Nc2cc(N3CCOCC3)nc(N3CCOCC3)n2)cc1 68.6%
O=C(O)Cc1c[nH]c2cccc(O)c12 51.5%
O=C(NCc1ccccc1)C1=C[C@@H](c2ccc(Br)cc2)C[C@@H](OCCCCO)O1 60.5%
Cc1ccc(OCCOCCn2cnc3ccccc3c2=O)c([N+](=O)[O-])c1 52.1%
Cc1ccc(Cl)cc1NC(=O)C1CCCN(S(=O)(=O)c2c(C)noc2C)C1 (stereo unspecified) 50.2%
Nc1c(C(=O)Nc2ccccc2F)sc2nc(-c3ccco3)ccc12 59.6%
COc1cc(N)cc(NC(=O)c2ccncc2)c1 50.4%
O=C(O)C1CCCCC1C(=O)Nc1cccc2ccccc12 (stereo unspecified) 54.6%
COc1ccc(C2CC(=O)N3CN(Cc4ccco4)CSC3=C2C#N)cc1 (stereo unspecified) 73.2%
Cc1ccc(O)c(N=Cc2cccs2)c1 65.7%
CC(C)C/C(O)=C/c1nc2cc(Cl)ccc2oc1=O 55.1%
COc1cc(/C=C(\C#N)C(=O)NCCc2ccccc2)cc(OC)c1O 57.6%
O=C(O)C1CC(O)CN1c1nc(Cl)ccc1[N+](=O)[O-] (stereo unspecified) 64.1%
COc1ccccc1-c1nc2cc3ccccc3cc2nc1-c1ccccc1OC 50.1%
O=c1c2c([N+](=O)[O-])cc([N+](=O)[O-])cc2sn1-c1ccc(Br)cc1 104%
Nc1ccc2nn(-c3cccc4ccccc34)nc2c1 62.8%

— PubChem BioAssay AID1220 (Sanford-Burnham Center for Chemical Genomics, 2008)
